Measurements as given in PubChem BioAssay (NCATS).
Values joined by “and” are separate entries in the source; they are usually repeats but may differ in a detail not shown here. Equal values may be shown once. Inconclusive results are not listed. Active and inactive are the calls of the source. Unless noted, the call rests on the fitted dose curve; in most records, active means well fitted curve in the direction sought with a large enough effect; inconclusive means small, poorly fitted or top-dose-only effect, or another doubt; inactive means no such curve, though single readings can be large; an effect the other way counts as inactive or inconclusive.

Tests used:
[1] = P-glycoprotein substrates identified in KB-8-5-11 adenocarcinoma cell line, qHTS therapeutic library screen (AID 1346987); further: nearly all actives have a fitted effect of over 65% in size; further: potency means the concentration at half of the fitted maximal effect
Summary of the method: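 Luminescence from CellTiter-Glo, read 5 min after addition, quantified survival of KB-8-5-11 (P-gp-overexpressing) cells exposed to compounds for 72 h. AC50 was derived from concentration-response curves.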

[2] = NS1 protein of Zika virus - qHTS assay to identify small molecule inhibitors in human HEK 293 cells (AID 1347053); further: nearly all actives have a fitted effect of over 55% in size; further: potency means the concentration at half of the fitted maximal effect
Summary of the method: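 Readout was TR-FRET using paired anti-NS1 antibodies after 24 h infection of HEK 293 cells with ZIKV MR766 (MOI = 0.5). Compound preceded virus by 1 h; reduced signal reflects lower NS1 expression.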

[3] = qHTS of pediatric cancer cell lines to identify multiple opportunities for drug repurposing: Primary screen for TC32 cells (AID 1347089); further: nearly all actives have a fitted effect of over 60% in size; further: potency means the concentration at half of the fitted maximal effect
Summary of the method: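 Luminescent ATP read-out (CellTiter-Glo) of metabolically active TC32 cells after 48 h exposure. Concentration-response curves came from 11-point (MIPE, 0.78 nM–46 µM) or 8-point (NPC, 0.59 nM–46 µM) primary titrations; follow-up used 11 points.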

[4] = qHTS of pediatric cancer cell lines to identify multiple opportunities for drug repurposing: Primary screen for SK-N-MC cells (AID 1347093); further: potency means the concentration at half of the fitted maximal effect
Summary of the method: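 Metabolically active cells were quantified by ATP-dependent luminescence (CellTiter-Glo, 15 min at room temperature) following 48 h treatment. Cells had been plated at 500-1,000 per well and settled for 5 h beforehand.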

[5] = qHTS of pediatric cancer cell lines to identify multiple opportunities for drug repurposing: Primary screen for BT-37 cells (AID 1347094); further: potency means the concentration at half of the fitted maximal effect
Summary of the method: (§1)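 Following a 5-hour attachment period, cells at 500-1,000/well received compounds and were cultured for 48 hours. CellTiter-Glo was added and luminescence read to estimate viable, metabolically active cells.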

[6] = qHTS of pediatric cancer cell lines to identify multiple opportunities for drug repurposing: Primary screen for NB-EBc1 cells (AID 1347095); further: potency means the concentration at half of the fitted maximal effect
Summary of the method: as §1

[7] = qHTS of pediatric cancer cell lines to identify multiple opportunities for drug repurposing: Primary screen for U-2 OS cells (AID 1347096); further: nearly all actives have a fitted effect of over 50% in size; further: potency means the concentration at half of the fitted maximal effect
Summary of the method: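 Cells (500-1,000/well) in growth media were settled 5 h at 37 degrees C, then given compounds for 48 h. Viability was read as CellTiter-Glo luminescence. Primary runs used MIPE at 11 points (0.78 nM-46 µM) and NPC at 8 points (0.59 nM-46 µM); follow-ups used 11 points.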

[8] = qHTS of pediatric cancer cell lines to identify multiple opportunities for drug repurposing: Primary screen for Saos-2 cells (AID 1347097); further: nearly all actives have a fitted effect of over 40% in size; further: potency means the concentration at half of the fitted maximal effect
Summary of the method: as §1

[9] = qHTS of pediatric cancer cell lines to identify multiple opportunities for drug repurposing: Primary screen for DAOY cells (AID 1347090); further: nearly all actives have a fitted effect of over 55% in size; further: potency means the concentration at half of the fitted maximal effect
Summary of the method: (§2)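 Eight- or eleven-point concentration series, 48 h treatment at 37 degrees C in growth media; readout CellTiter-Glo luminescence. Potency and efficacy were taken from the concentration-response curves.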

[10] = qHTS of pediatric cancer cell lines to identify multiple opportunities for drug repurposing: Primary screen for SJ-GBM2 cells (AID 1347091); further: potency means the concentration at half of the fitted maximal effect
Summary of the method: as §2

[11] = qHTS of pediatric cancer cell lines to identify multiple opportunities for drug repurposing: Primary screen for A673 cells (AID 1347092); further: nearly all actives have a fitted effect of over 45% in size; further: potency means the concentration at half of the fitted maximal effect
Summary of the method: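 Cell viability of A673 measured by CellTiter-Glo ATP luminescence after 48 hours compound exposure. Dilution series spanned 0.78 nM to 46 µM (MIPE, 11-point) or 0.59 nM to 46 µM (NPC, 8-point); bortezomib 2.3 uM positive control.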

[12] = qHTS of pediatric cancer cell lines to identify multiple opportunities for drug repurposing: Primary screen for SK-N-SH cells (AID 1347098); further: nearly all actives have a fitted effect of over 65% in size; further: potency means the concentration at half of the fitted maximal effect
Summary of the method: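 Cells (500-1,000/well) rested 5 h, then received compounds for 48 h; metabolically active cells were measured by CellTiter-Glo luminescence. Final concentrations spanned up to 46 µM (MIPE, 11-point) or 0.59 nM-46 µM (NPC, 8-point) in primary screens, 11-point in follow-ups.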

[13] = qHTS of pediatric cancer cell lines to identify multiple opportunities for drug repurposing: Primary screen for NB1643 cells (AID 1347099); further: nearly all actives have a fitted effect of over 50% in size; further: potency means the concentration at half of the fitted maximal effect
Summary of the method: as §1

[14] = Natriuretic polypeptide receptor (hNpr1) antagonism - Pilot counterscreen GloSensor control cell line (AID 1347045; calls by dose curve; further: series mostly up to about 38 µM)
Summary of the method: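 Cells were first seeded and incubated overnight at 37C, then loaded with 2% GloSensor substrate for 2 h. Compounds were added for 30 min at room temperature, followed by a baseline read, 50 uM SNP and a final read after 20 min.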

[15] = target: Atrial natriuretic peptide receptor 1 (Homo sapiens) (UniProt P16066); assay: Natriuretic polypeptide receptor (hNpr1) antagonism - Pilot screen (AID 1347049; calls by dose curve;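 further: HEK293 cells with hNpr1 and GloSensor cGMP luciferase stimulated by 0.1 nM hNppA; agonist-evoked cGMP luminescence read 20 min after hNppA addition; series mostly up to about 58 µM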)
Sequence of Atrial natriuretic peptide receptor 1 (Homo sapiens) (P16066 whole entry, looked up): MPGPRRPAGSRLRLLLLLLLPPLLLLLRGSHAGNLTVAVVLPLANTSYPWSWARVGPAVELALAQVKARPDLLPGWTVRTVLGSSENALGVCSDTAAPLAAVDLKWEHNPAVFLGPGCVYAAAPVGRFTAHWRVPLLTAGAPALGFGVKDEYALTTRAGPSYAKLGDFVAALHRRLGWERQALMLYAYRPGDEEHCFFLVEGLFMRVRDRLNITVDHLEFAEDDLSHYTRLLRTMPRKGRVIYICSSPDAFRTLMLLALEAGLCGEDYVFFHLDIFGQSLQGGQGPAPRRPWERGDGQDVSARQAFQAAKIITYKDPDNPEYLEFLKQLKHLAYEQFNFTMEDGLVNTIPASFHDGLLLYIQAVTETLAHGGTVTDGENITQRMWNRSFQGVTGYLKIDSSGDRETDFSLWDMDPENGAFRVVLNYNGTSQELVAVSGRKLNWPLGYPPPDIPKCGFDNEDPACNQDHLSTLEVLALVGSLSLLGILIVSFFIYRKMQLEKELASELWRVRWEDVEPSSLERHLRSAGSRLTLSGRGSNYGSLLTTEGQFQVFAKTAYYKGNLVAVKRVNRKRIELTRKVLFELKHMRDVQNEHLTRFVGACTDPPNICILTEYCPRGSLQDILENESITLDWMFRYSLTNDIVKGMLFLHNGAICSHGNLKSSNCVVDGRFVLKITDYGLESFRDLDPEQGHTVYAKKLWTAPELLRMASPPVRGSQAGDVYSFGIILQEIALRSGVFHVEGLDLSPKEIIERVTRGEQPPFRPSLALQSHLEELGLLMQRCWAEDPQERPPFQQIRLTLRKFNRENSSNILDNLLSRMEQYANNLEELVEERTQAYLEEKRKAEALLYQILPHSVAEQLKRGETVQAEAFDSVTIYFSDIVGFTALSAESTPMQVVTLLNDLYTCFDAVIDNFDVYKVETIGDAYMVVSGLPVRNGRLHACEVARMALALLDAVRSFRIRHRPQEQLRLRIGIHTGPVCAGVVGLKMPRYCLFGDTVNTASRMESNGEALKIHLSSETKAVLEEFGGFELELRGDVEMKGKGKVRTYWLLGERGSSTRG
Summary of the method: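 Cells expressing receptor plus cGMP biosensor are seeded and incubated overnight at 37C, then loaded with GloSensor reagent (2% final) at room temperature for 2 h. Library compounds go on for 30 min. A pre-read precedes agonist (hNppA, 0.1 nM final) and a 20-min readout.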

[16] = target: Atrial natriuretic peptide receptor 2 (Homo sapiens) (UniProt P20594); assay: Natriuretic polypeptide receptor (hNpr2) antagonism - Pilot subtype selectivity assay (AID 1347050; calls by dose curve)
Sequence of Atrial natriuretic peptide receptor 2 (Homo sapiens) (P20594 whole entry, looked up): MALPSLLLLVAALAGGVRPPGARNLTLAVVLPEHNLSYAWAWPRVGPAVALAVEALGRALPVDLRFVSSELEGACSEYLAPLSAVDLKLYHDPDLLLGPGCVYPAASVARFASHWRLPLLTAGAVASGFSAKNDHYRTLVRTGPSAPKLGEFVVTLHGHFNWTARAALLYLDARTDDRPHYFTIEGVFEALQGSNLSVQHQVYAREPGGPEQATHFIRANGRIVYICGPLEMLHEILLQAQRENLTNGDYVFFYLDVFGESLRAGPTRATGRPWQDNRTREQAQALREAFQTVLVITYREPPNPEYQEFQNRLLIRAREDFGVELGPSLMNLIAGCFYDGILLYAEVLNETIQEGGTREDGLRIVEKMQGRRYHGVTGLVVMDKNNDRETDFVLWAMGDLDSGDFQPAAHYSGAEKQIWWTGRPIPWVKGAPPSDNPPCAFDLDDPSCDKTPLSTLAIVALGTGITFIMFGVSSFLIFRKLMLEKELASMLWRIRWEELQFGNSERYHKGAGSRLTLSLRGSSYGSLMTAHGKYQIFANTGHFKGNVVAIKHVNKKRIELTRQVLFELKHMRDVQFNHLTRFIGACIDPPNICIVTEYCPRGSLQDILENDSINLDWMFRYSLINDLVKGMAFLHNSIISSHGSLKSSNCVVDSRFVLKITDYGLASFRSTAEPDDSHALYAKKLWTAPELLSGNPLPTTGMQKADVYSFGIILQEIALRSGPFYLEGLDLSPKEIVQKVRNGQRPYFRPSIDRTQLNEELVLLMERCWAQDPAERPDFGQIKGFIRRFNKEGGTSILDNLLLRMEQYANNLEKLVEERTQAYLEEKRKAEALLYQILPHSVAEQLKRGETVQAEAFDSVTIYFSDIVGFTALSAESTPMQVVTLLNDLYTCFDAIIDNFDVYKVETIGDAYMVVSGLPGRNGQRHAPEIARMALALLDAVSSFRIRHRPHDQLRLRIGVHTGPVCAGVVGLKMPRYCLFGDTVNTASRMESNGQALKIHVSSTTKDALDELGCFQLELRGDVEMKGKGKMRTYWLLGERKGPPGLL
Summary of the method: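 Read-out: GloSensor luminescence (CCD imager), baseline vs post-stimulation. HEK293 cells expressing hNpr2; compounds pre-incubated 30-50 min at ambient temperature; hNppC 1 nM final, 20 min.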

[17] = target: T1, Tyrosine-protein phosphatase non-receptor type substrate 1 (Homo sapiens) + Leukocyte surface antigen CD47 (Homo sapiens) (UniProt P78324+Q08722); assay: CD47-SIRPalpha protein protein interaction - LANCE assay qHTS validation (AID 1347057; active means well fitted curve in the direction sought with a large enough effect in the signal ratio, with a control signal flat, not every such curve was filed as active; the % refers to the signal ratio; further: series mostly up to about 38 µM)
T1 sequence (P78324 whole entry, looked up, the tested form may be a part): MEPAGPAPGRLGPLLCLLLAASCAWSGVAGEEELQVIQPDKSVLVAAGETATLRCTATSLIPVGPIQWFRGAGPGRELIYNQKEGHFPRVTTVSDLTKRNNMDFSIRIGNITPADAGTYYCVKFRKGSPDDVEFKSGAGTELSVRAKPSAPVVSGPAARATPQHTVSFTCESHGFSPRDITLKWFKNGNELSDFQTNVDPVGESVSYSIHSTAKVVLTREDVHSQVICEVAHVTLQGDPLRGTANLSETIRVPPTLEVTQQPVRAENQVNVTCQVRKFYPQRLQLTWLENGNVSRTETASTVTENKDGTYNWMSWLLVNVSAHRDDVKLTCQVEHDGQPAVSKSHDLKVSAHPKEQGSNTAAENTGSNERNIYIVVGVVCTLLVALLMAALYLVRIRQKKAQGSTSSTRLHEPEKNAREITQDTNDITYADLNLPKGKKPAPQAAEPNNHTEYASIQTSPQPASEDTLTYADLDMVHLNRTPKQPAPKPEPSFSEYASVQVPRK
T1 sequence (Q08722 whole entry, looked up, the tested form may be a part): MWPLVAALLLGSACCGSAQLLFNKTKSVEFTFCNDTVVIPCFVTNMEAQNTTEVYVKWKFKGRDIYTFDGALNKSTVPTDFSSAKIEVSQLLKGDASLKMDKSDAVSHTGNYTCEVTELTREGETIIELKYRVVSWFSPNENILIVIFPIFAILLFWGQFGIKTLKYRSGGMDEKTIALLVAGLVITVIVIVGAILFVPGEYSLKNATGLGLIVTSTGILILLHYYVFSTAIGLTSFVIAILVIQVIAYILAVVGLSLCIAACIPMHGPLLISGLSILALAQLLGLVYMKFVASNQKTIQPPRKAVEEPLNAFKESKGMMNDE
Summary of the method: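 Inhibition of soluble CD47/SIRPalpha ectodomain association by titrated compounds, measured as 665/615 nm time-resolved FRET ratio after sequential 30 min room-temperature incubations.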

[18] = target: T1, Tyrosine-protein phosphatase non-receptor type substrate 1 (Homo sapiens) + Leukocyte surface antigen CD47 (Homo sapiens); assay: CD47-SIRPalpha protein protein interaction - HTRF assay qHTS validation (AID 1347058; active means well fitted curve in the direction sought with a large enough effect in the signal ratio, not every such curve was filed as active; the % refers to the signal ratio; further: series mostly up to about 38 µM)
Summary of the method: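 Soluble extracellular domains (6His-CD47, Avi-tag-biotinylated SIRPalpha) in PBS pH 7.4 with 0.05% IGEPAL CA-630. Compounds were preincubated 30 min at RT with CD47 and anti-His-Eu, then SIRPalpha and SAV-XL665 were added. TR-FRET 665/615 ratio.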

[19] = target: T1, Tyrosine-protein phosphatase non-receptor type substrate 1 (Homo sapiens) + Leukocyte surface antigen CD47 (Homo sapiens); assay: CD47-SIRPalpha protein protein interaction - Alpha assay qHTS validation (AID 1347059);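 further: bead proximity luminescence from CD47 binding SIRPalpha after compound preincubation with SIRPalpha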
Summary of the method: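 In PBS (pH 7.4) with 0.05% IGEPAL CA-630, compound is preincubated with biotin-Avi-SIRPalpha ectodomain before His-CD47 ectodomain and affinity beads are added. Light-protected room-temperature incubations; AlphaScreen readout.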

[20] = target: Parathyroid hormone/parathyroid hormone-related peptide receptor (Homo sapiens) (UniProt Q03431); assay: qHTS for PTHR1 Agonists: Optimization Screen against the NCGC LOPAC library (AID 1347079);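 further: GloSensor cAMP luminescence in HEK-293 GP2 cells expressing human PTHR1 with IBMX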
Sequence of Parathyroid hormone/parathyroid hormone-related peptide receptor (Homo sapiens) (Q03431 whole entry, looked up): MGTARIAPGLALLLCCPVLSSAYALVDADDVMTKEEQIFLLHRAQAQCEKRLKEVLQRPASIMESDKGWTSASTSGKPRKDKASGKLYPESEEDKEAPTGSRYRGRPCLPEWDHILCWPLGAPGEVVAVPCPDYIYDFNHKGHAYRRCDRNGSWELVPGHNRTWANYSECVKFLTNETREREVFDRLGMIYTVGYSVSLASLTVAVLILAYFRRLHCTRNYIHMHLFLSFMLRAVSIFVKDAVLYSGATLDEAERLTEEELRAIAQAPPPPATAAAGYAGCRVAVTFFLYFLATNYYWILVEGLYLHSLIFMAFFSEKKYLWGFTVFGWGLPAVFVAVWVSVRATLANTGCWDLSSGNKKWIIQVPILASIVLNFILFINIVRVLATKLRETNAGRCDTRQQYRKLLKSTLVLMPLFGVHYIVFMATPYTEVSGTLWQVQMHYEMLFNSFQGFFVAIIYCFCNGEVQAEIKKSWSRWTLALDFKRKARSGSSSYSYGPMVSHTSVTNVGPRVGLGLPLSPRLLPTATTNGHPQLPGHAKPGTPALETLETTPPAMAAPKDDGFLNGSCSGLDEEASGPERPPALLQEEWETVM
Summary of the method: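 HEK-293 GP2 cells, PTHR1 + GloSensor cAMP; 3000 cells/well, o/n. Luciferin + IBMX 0.5mM each (stock), 1 hr 37C. Cpd titration, 1 hr 37C. Lum after 15 min RT. Ctrl M-PTH(1-15) top 10uM.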

Measured: Potency

CCOc1cc(C=C2C(=O)N(c3ccccc3)N=C2C)cc(Cl)c1OCC(=O)OC
inactive: [1] | [2] | [3] | [5] | [7] | [8]
active: [4] 11800 nM | [6] 20900 nM

Cc1c(CN2CCN(C(=O)C(C)C)CC2)sc2c(N3CCOCC3)nc(-c3cnc(N)nc3)nc12
active: [1] 83.3 nM | [3] 466 nM | [9] 469 nM | [10] 132 nM | [11] 469 nM | [4] 23.5 nM | [5] 485 nM | [6] 118 nM | [8] 332 nM | [12] 961 nM | [13] 6620 nM

CC1(C)SCCN(S(=O)(=O)c2ccc(OCC#CCO)cc2)[C@@H]1C(=O)NO
inactive: [1] | [3] | [9] | [10] | [11] | [4] | [5] | [6] | [7] | [8]

CCn1c(-c2nonc2N)nc2cnc(Oc3cccc(NC(=O)c4ccc(OCCN5CCOCC5)cc4)c3)cc21
inactive: [3] | [6] | [7]
active: [1] 1640 nM | [2] 14800 nM | [4] 7430 nM | [8] 662 nM

CO[C@@H]1[C@H](N(C)C(=O)c2ccccc2)C[C@H]2O[C@]1(C)n1c3ccccc3c3c4c(c5c6ccccc6n2c5c31)C(=O)NC4
active: [1] 1.48 µM and 1.3 µM | [11] 935 nM | [4] 662 nM | [7] 3720 nM | [8] 833 nM | [12] 1920 nM

COc1ccc(-c2ccc3c(N4CCOCC4)nc(N4C[C@@H](C)O[C@@H](C)C4)nc3n2)cc1CO
inactive: [13]
active: [1] 296 nM | [10] 296 nM | [11] 11800 nM | [4] 93.5 nM | [5] 1370 nM | [6] 1480 nM

NC(=O)C1CCCc2c1[nH]c1ccc(Cl)cc21 (configuration not stated)
active: [11] 23500 nM | [4] 26400 nM
inactive: [1] | [3] | [9] | [10] | [5] | [6] | [7]

COc1c(Cl)cc2c([nH]c3cnccc32)c1NC(=O)c1cccnc1C
active: [11] 469 nM | [4] 1320 nM
inactive: [1] | [2] | [6] | [7]

CCc1ccc(CCOc2ccc(CC3SC(=O)NC3=O)cc2)nc1 (configuration not stated)
inactive: [1] | [3] | [9] | [11] | [4] | [5] | [6] | [7] | [8] | [12] | [13]

Nc1nccc(-c2ccc3noc(-c4ccc(Cl)cc4)c3c2)n1
active: [11] 7430 nM | [4] 10500 nM | [13] 16600 nM
inactive: [1] | [3] | [6] | [7] | [8]

C[C@]12CC[C@H](O)CC1=CC[C@@H]1[C@H]2CC[C@]2(C)C(c3cccnc3)=CC[C@H]12
inactive: [1] | [3] | [9] | [11] | [4] | [5] | [7]

CCOC(=O)C1=C[C@]2(CC)CCCN3CCc4c(n1c1ccccc41)[C@@H]32
active: [4] 13200 nM
not listed: [1] | [8] | [11] | [12]
inactive: all other assays above

Nc1nc2ccc(OC(F)(F)F)cc2s1
active: [10] 21100 nM
not listed: [1] | [2] | [4] | [5] | [8] | [11] | [12] | [13]
inactive: all other assays above

O=C(O)CCc1ccc(NCc2cccc(Oc3ccccc3)c2)cc1
not listed: [1] | [13] | [14] | [15] | [16] | [20]
inactive: all other assays above
